Results reported in ChEMBL document CHEMBL3988442, “University of Dundee, Small-Polar-MMV Screening Library” (2021).
For part of these data: Measured potencies and affinities stand elsewhere.

Assays:
Parameters in all cases: scale not given: direction of the effect not stated beside the values
[1] = molecular target: Protein translocase subunit SecA (Escherichia coli (strain K12)) (UniProt P10408); test: Assay to Identify E. coli SecA ATPase Inhibitors; type: functional; conditions: 30 µM
[2] = molecular target: T1, Ubiquitin-activating enzyme e1, putative (Leishmania donovani (strain BPK282A1)) (UniProt E9BSI1); test: Leishmania donovani Ubiquitin Activating Enzyme (LdE1); type: functional; conditions: 30 µM
T1 sequence (whole entry): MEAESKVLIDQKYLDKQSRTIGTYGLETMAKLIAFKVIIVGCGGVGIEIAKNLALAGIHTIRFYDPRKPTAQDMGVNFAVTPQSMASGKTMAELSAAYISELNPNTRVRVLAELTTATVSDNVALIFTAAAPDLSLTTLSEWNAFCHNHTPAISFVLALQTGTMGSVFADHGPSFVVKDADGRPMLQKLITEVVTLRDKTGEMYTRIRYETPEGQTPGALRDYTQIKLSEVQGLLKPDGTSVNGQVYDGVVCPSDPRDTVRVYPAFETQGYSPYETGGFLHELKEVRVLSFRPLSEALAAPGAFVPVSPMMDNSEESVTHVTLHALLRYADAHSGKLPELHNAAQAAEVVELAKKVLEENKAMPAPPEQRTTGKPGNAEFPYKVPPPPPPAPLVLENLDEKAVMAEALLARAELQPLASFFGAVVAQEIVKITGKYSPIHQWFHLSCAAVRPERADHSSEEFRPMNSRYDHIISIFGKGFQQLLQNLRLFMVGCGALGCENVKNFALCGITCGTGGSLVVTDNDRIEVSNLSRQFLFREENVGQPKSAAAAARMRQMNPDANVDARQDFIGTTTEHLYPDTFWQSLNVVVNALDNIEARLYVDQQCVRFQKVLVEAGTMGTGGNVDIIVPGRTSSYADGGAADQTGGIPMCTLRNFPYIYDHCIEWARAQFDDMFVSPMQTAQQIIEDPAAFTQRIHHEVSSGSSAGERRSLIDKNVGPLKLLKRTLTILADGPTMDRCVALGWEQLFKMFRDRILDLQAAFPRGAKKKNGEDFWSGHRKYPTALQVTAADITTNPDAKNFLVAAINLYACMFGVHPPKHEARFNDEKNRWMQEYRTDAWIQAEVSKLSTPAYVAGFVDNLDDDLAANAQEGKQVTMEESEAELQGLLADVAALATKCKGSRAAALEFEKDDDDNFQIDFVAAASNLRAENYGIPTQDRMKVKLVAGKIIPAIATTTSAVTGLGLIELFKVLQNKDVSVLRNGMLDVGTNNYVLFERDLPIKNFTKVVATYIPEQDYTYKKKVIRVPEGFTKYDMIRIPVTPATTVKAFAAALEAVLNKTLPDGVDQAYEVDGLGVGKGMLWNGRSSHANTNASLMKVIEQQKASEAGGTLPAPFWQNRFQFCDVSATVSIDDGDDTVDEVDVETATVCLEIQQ

[3] = molecular target: Sialic acid-binding Ig-like lectin 9 (Homo sapiens) (UniProt Q9Y336); test: Hs-Siglec9 ALPHAscreen SOP 20170721; conditions: 10 µM
Sialic acid-binding Ig-like lectin 9 (Homo sapiens), sequence (Q9Y336 whole entry): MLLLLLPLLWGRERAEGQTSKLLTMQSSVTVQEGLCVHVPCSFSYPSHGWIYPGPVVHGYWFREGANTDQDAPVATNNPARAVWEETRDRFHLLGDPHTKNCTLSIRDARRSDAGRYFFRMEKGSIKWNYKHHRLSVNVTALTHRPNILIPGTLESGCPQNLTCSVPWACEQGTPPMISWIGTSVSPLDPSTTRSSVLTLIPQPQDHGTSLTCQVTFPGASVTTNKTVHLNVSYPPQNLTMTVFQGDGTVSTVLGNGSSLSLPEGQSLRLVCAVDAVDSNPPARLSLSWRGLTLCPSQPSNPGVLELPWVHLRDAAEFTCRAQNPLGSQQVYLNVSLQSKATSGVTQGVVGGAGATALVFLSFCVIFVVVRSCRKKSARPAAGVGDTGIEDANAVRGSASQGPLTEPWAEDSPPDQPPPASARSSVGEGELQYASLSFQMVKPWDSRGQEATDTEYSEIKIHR

Trypanosoma cruzi = test: Trypanosoma cruzi phosphomannomutase and mannose-1-phosphate guanylyltransferase assay; type: functional; conditions: 10 µM
[4] = molecular target: T2, Arginase-2, mitochondrial (Homo sapiens) (UniProt P78540); test: in vitro enzyme assay to detect the production of urea directly proportional to the activity of Arginase II; type: functional; conditions: 33.3 µM; also: in the data most compounds retested in dose-response had high values
T2 sequence (whole entry): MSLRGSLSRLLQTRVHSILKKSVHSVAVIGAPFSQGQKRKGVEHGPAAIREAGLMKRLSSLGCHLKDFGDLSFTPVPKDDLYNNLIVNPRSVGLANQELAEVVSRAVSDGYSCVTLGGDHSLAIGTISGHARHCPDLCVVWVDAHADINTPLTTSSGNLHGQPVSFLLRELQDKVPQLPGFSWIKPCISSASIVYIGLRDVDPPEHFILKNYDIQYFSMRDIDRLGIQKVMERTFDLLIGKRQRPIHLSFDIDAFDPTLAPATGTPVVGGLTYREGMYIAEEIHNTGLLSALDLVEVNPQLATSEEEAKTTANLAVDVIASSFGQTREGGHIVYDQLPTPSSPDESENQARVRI

[5] = molecular target: T3, Proteasome subunit beta (Trypanosoma cruzi) (UniProt O96673); test: Trypanosoma cruzi proteasome chymotrypsin-like activity (TcProtChymo) assay.; also: in the data most compounds retested in dose-response had high values; type: functional; conditions: 9.37 µM
T3 sequence (whole entry): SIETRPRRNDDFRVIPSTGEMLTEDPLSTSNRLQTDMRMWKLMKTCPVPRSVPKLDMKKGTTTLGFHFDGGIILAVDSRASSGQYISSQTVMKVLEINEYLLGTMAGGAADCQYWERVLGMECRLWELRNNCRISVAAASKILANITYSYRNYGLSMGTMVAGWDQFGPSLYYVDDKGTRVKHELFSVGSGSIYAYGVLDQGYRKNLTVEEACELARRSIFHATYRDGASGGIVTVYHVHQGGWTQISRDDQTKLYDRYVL

Homo sapiens = organism: Homo sapiens; test: To identify inhibition of the IFN signalling (Jak-Stat) pathway via expression of an eGFP reporter gene under the control of an IFN-stimulated response element (ISRE) containing MxA promoter.; type: functional; conditions: 30 µM
[6] = molecular target: T4, Tyrosyl-tRNA synthetase, putative (Trypanosoma cruzi (strain CL Brener)) (UniProt Q4DSP6); test: Trypanosoma cruzi tyrosyl tRNA synthetase (TcYRS) _High Tyrosine SOP; type: functional; conditions: 30 µM; also: in the data most compounds retested in dose-response had high values
T4 sequence (whole entry): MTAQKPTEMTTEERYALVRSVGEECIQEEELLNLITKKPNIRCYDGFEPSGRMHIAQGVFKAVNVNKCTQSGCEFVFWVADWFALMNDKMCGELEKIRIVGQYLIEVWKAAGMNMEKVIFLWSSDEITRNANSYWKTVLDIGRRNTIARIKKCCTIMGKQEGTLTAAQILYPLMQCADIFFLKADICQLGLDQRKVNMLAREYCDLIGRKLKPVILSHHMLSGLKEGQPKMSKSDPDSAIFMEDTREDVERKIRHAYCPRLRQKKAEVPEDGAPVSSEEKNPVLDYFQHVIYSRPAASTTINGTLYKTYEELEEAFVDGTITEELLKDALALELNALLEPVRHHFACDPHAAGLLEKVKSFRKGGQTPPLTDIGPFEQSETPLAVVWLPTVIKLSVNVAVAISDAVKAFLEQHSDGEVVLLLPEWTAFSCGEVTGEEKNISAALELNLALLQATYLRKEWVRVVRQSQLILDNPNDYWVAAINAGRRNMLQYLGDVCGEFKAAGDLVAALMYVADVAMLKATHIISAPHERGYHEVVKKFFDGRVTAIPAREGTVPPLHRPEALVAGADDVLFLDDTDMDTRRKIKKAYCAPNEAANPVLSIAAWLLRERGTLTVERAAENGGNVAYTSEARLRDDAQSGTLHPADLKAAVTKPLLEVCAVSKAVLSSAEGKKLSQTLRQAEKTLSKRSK

[7] = molecular target: T4, Tyrosyl-tRNA synthetase, putative (Trypanosoma cruzi (strain CL Brener)); test: Trypanosoma cruzi tyrosyl tRNA synthetase (TcYRS) SOP; type: functional; conditions: 30 µM
[8] = molecular target: Chromo domain-containing protein 1 (Saccharomyces cerevisiae (strain ATCC 204508 / S288c) (Baker's yeast)) (UniProt P32657); test: ScCHD-1 Enzyme Inhibition Assay; type: functional; conditions: 30 µM; also: in the data most compounds retested in dose-response had high values
Chromo domain-containing protein 1 (Saccharomyces cerevisiae (strain ATCC 204508 / S288c) (Baker's yeast)), sequence (P32657 whole entry, the tested form may be a part): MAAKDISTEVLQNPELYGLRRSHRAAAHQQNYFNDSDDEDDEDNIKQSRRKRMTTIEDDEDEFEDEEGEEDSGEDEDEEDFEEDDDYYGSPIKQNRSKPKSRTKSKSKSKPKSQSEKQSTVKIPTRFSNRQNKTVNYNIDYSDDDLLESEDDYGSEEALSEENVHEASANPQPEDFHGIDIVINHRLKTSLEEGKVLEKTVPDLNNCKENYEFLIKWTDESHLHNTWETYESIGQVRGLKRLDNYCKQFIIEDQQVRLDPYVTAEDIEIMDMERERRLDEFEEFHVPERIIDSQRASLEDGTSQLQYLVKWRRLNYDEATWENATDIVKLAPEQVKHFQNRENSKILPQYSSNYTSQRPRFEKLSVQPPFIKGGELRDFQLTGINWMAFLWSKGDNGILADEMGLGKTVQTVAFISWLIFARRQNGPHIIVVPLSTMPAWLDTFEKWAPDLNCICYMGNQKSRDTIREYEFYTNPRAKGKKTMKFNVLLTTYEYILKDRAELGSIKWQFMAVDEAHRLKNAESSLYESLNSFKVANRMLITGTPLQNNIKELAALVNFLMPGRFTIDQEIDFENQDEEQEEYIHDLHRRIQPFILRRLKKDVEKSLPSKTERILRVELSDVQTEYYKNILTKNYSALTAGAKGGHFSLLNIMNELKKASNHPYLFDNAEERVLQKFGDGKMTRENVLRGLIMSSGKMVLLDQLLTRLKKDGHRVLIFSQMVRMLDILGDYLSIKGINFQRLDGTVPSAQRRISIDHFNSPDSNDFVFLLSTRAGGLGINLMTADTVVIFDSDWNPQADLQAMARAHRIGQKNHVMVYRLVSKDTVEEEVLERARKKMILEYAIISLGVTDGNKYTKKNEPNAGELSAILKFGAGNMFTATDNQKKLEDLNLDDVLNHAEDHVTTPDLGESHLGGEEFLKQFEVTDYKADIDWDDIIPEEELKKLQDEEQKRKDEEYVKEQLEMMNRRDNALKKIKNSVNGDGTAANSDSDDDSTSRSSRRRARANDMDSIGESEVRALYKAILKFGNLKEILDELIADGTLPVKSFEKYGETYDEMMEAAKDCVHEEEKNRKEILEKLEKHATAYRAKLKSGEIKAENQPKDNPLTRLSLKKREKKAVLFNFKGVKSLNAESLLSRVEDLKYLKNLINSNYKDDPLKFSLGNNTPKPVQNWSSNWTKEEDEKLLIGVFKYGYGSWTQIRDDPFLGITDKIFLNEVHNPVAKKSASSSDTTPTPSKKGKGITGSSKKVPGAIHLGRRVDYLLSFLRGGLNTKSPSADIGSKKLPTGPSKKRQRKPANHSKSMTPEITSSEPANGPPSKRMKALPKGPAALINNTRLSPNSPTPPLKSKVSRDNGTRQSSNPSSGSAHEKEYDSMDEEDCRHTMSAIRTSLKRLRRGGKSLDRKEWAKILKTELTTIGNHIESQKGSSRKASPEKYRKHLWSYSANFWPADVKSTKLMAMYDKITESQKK

Protein translocase subunit SecA (Escherichia coli (strain K12)), sequence (P10408 whole entry): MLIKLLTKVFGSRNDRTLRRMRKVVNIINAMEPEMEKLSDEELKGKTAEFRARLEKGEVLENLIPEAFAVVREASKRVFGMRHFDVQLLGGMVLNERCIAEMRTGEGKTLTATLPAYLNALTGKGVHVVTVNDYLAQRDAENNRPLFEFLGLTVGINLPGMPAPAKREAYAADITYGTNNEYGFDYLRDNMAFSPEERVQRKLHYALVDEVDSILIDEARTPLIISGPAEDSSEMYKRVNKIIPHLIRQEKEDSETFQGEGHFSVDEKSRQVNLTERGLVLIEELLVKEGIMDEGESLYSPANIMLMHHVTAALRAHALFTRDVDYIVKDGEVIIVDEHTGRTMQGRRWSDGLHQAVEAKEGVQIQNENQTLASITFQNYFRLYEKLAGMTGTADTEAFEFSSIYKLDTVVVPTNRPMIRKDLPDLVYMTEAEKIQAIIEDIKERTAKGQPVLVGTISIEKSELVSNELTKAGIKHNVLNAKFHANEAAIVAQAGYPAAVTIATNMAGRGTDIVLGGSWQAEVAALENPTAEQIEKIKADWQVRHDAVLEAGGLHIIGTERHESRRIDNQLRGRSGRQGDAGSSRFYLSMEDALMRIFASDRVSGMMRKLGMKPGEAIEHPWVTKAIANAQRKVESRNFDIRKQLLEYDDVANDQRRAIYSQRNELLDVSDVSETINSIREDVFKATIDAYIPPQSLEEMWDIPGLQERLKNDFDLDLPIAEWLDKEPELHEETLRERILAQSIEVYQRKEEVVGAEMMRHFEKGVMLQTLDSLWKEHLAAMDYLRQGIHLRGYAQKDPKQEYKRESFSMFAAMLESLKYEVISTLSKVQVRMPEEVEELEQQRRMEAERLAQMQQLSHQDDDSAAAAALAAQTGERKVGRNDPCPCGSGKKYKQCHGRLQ

| SMILES | Percent Effect [1] [%] | Percent Effect [2] [%] | Percent Effect [3] [%] | Percent Effect (Trypanosoma cruzi) [%] | Percent Effect [4] [%] | Percent Effect [5] [%] | Percent Effect (Homo sapiens) [%] | Percent Effect [6] [%] | Percent Effect [7] [%] | Percent Effect [8] [%] |
| --- | --- | --- | --- | --- | --- | --- | --- | --- | --- | --- |
| COCc1c(C(=O)NC2CCCC2)nnn1-c1ccc(C)cc1 | 106 | 9.33 | -6.27 | -2.37 | 0.443 | 8.54 | 14.6 | -2.12 | 7.5 | -17.9 |
| CCn1cc2c(n1)C(COC)CN(C(=O)COc1ccccc1C)C2 (stereo not given) | -5.08 | -3.9 | 1.02 | -5.16 | -13.4 | 11 | 4.86 | 2.63 | 5.13 | 2.06 |
| CC(=O)N1N=C(c2ccccc2)OC1C(=O)NCCc1cccc(Cl)c1 (stereo not given) | 4.91 | 6.67 | -6.99 | -2.56 | 2.65 | 8.05 | 8.59 | 0 | 10 | -24.5 |
| CNc1nc2c(s1)C(=O)CN(C(=O)NCc1ccccc1)C2 | -2.61 | 8 | -5.95 | -8.84 | 5.32 | 9.41 | 15.2 | 1.58 | 2.56 | -6.84 |
| COCCc1noc(CN2CCCCC2Cn2nc(C)cc2C)n1 (stereo not given) | -2.9 | -2.6 | 13.8 | -1.68 | 2.25 | -3.51 | -5.82 | 0.98 | 7.06 | 9 |
| Cc1cc(NC(=O)NCC2CCOC2)no1 (stereo not given) | 0.735 | 10.7 | 0.0318 | -6.63 | 9.76 | 5 | 5.61 | 4.74 | 7.69 | -11.3 |
| COc1ccc(F)cc1C(=O)N(C)Cc1cc(C)on1 | -0.183 | 15.4 | -5.44 | -1.22 | -0.41 | 14.1 | 21.1 | 2.39 | 13.2 | -1.49 |
| CC(C)N1CCO[C@H]2CN(C(=O)c3ccoc3)C[C@H]21 | -6.85 | 3.9 | -7.81 | -1.66 | 2.43 | 4.85 | 0.754 | 5.79 | 10.3 | 3.83 |
| CN(C)S(=O)(=O)N1CCCC(c2cccc(Cc3ccccc3)n2)C1 (stereo not given) | -0.482 | 6.67 | -7.39 | -6.31 | -5.31 | 14.4 | 58.5 | -5.29 | 0 | -8.36 |
| Cc1occc1CNC(=O)N(CCCO)C1CCc2ccccc21 (stereo not given) | -4.54 | 10.7 | 5.35 | 3.41 | -1.77 | 4.33 | 16.1 | 2.63 | 7.69 | -8.92 |
| COC1CCCN(Cc2nc(Cc3ccccc3F)no2)C1 (stereo not given) | -7.36 | -5.41 | 1.17 | 2.04 | 1.75 | 1.71 | 3.24 | 5.85 | 14.6 | 0.44 |
| Cc1cccc(-c2noc(CN3CCCC3Cn3cccn3)n2)c1 (stereo not given) | -4.47 | -13.3 | 4.15 | 2.81 | -0.887 | 9.07 | 35.3 | 1.58 | 2.56 | -6.03 |
| CC(=O)N1CCCC1c1csc(Nc2cnccn2)n1 (stereo not given) | 0.761 | 9.33 | -8.01 | -5.33 | 2.21 | 11.8 | 20 | 3.17 | 10 | -25.7 |
| Cc1csc(N2CCCN(C(=O)c3c(C)oc(C)c3C)CC2)n1 | -7.12 | 18.7 | 3.18 | 4.22 | -1.77 | 20.1 | 8.84 | 7.89 | 17.9 | -8.96 |
| Cc1ccc(-c2nc(CN3CCn4c(nnc4C4CC4)C3)co2)cc1 | -5.43 | -5.33 | -0.413 | -1.41 | 0 | 9.92 | -8.93 | 6.84 | 12.8 | -6.77 |
| NC(=O)N1CCC2(CC1)CN(Cc1cccnc1)C(=O)CO2 | -0.758 | 11.7 | 1.96 | -0.188 | 1.37 | 8.5 | -22.1 | 10.6 | 15 | -1.18 |
| COCc1nc(C(=O)NS(=O)(=O)c2ccc(C)s2)cs1 | -1.18 | -5.13 | -1.4 | -5.35 | 6.56 | -7.25 | 18.7 | 1.44 | 1.21 | -0.772 |
| CCCN1CCCn2nc(CNS(=O)(=O)c3ccc(C)cc3)cc2C1 | -8.28 | 2.7 | 2.48 | -5.72 | -3.85 | 10.3 | 5.89 | 3.72 | 9.76 | -1.82 |
| O=c1cc(Cn2cncn2)nc2n1CCCN(CC1CC1)C2 | -4.98 | 11.7 | -1.33 | 1.27 | -1.22 | 9.09 | -6.93 | 3.68 | 5.13 | -4.01 |
| CCc1nccn1-c1cncc(C2CCCN2Cc2cccnc2)n1 (stereo not given) | -0.52 | 9.33 | 4.5 | 1.38 | 0.443 | 13.3 | -9.84 | 6.35 | 20 | -22.2 |
| Cc1noc(C2CCN(C(=O)CCc3nccs3)CC2)n1 | 0.362 | 17.9 | -8.4 | -1.78 | 3.28 | 5.72 | 17.8 | 6.22 | 13.2 | -4.78 |
| CC[C@H](C)Nc1nccc(-c2cnc3sc(C)c(C)n3c2=O)n1 | -6.51 | 0 | 0.241 | -3.61 | -3.55 | 12.6 | 15.3 | -3.68 | -10.3 | -9.65 |
| COCC1CC2(CCN(Cc3ccc(OC)cc3)CC2)CN1C(C)C (stereo not given) | -6.15 | -9.09 | -0.064 | -1.66 | -4.05 | 0.0883 | -19.4 | 0.526 | 2.56 | 1.65 |
| COc1cc(N2CCCC(c3nccn3Cc3cscn3)C2)nc(N)n1 (stereo not given) | -4.57 | 5.41 | 16.6 | 6.89 | -22.7 | 15.1 | 25.7 | 6.92 | 14.6 | -3.5 |
